Assay results taken from paper PMC11062922 (Nature Chemical Biology, 2023).
Read-outs that look alike come from different tables or passages of the source.

Legend:
Set-up in all cases: species or system human, MV4-11 + K-562 + COLO205 + SK-N-BE2 + OVCAR-8
[1] = tested on: CAMK2B; settings: read-out: apparent Kd; compound concentrations:100 nM and 1000 nM (sheet 'Samples'); n = 1
[2] = tested on: PBK; settings: read-out: apparent Kd; compound concentrations:100 nM and 1000 nM (sheet 'Samples'); n = 1
[3] = tested on: PKN1; settings: read-out: apparent Kd, n = 1
[4] = tested on: CDC42BPB; settings: read-out: apparent Kd, compound concentrations: 100 nM and 1000 nM (sheet 'Samples'), n = 1
[5] = tested on: PRKX; settings: read-out: apparent Kd, compound concentrations: 100 nM and 1000 nM (sheet 'Samples'), n = 1
[6] = tested on: ROCK1; settings: read-out: apparent Kd, compound concentrations: 100 nM and 1000 nM (sheet 'Samples'), n = 1
[7] = tested on: ROCK2; settings: read-out: apparent Kd, compound concentrations: 100 nM and 1000 nM (sheet 'Samples'), n = 1
[8] = tested on: MAPK14; settings: read-out: apparent Kd; compound concentrations:100 nM and 1000 nM (sheet 'Samples'); n = 1
[9] = tested on: MAPKAPK2; settings: read-out: apparent Kd; compound concentrations:100 nM and 1000 nM (sheet 'Samples'); n = 1
[10] = tested on: CAMK4; settings: read-out: apparent Kd, n = 1
[11] = tested on: CSNK1A1; settings: read-out: apparent Kd; compound concentrations: 100 nM and 1000 nM (sheet 'Samples'), CATDS: 0.27381506430700697; n = 1
[12] = tested on: RIOK2; settings: read-out: apparent Kd; compound concentrations: 100 nM and 1000 nM (sheet 'Samples'), CATDS: 0.35131899059620803; n = 1
[13] = tested on: CDK2; settings: read-out: apparent Kd; compound concentrations:100 nM and 1000 nM (sheet 'Samples'); n = 1
[14] = tested on: CDK4; settings: read-out: apparent Kd; compound concentrations:100 nM and 1000 nM (sheet 'Samples'); n = 1
[15] = tested on: GSK3A; settings: read-out: apparent Kd; compound concentrations:100 nM and 1000 nM (sheet 'Samples'); n = 1
[16] = tested on: ILK; settings: read-out: apparent Kd; compound concentrations:100 nM and 1000 nM (sheet 'Samples'); n = 1
[17] = tested on: OPA1; settings: read-out: apparent Kd; compound concentrations:100 nM and 1000 nM (sheet 'Samples'); n = 1
[18] = tested on: SMC4; settings: read-out: apparent Kd; compound concentrations:100 nM and 1000 nM (sheet 'Samples'); n = 1
[19] = tested on: VDAC3; settings: read-out: apparent Kd; compound concentrations:100 nM and 1000 nM (sheet 'Samples'); n = 1
[20] = tested on: CDC42BPA; settings: read-out: apparent Kd; compound concentrations: 100 nM and 1000 nM (sheet 'Samples'), CATDS: 6.9468579457902302E-2; n = 1
[21] = tested on: CDC42BPG; settings: read-out: apparent Kd; compound concentrations: 100 nM and 1000 nM (sheet 'Samples'), CATDS: 0.15429937992002599; n = 1
[22] = tested on: PRKACA; settings: read-out: apparent Kd; compound concentrations: 100 nM and 1000 nM (sheet 'Samples'), CATDS: 0.135293982303474; n = 1
[23] = tested on: PRKACB; settings: read-out: apparent Kd; compound concentrations: 100 nM and 1000 nM (sheet 'Samples'), CATDS: 0.11075307193468301; n = 1
[24] = tested on: PRKG1; settings: read-out: apparent Kd; compound concentrations: 100 nM and 1000 nM (sheet 'Samples'), CATDS: 7.6658344406139403E-2; n = 1
[25] = tested on: CDC7; settings: read-out: apparent Kd; compound concentrations:100 nM and 1000 nM (sheet 'Samples'); n = 1
[26] = tested on: FN3K; settings: read-out: apparent Kd; compound concentrations:100 nM and 1000 nM (sheet 'Samples'); n = 1
[27] = tested on: GAK; settings: read-out: apparent Kd; compound concentrations:100 nM and 1000 nM (sheet 'Samples'); n = 1
[28] = tested on: ICK; settings: read-out: apparent Kd; compound concentrations:100 nM and 1000 nM (sheet 'Samples'); n = 1
[29] = tested on: MAPK10; settings: read-out: apparent Kd; compound concentrations:100 nM and 1000 nM (sheet 'Samples'); n = 1
[30] = tested on: RIPK2; settings: read-out: apparent Kd; compound concentrations:100 nM and 1000 nM (sheet 'Samples'); n = 1
[31] = compound concentrations:100 nM and 1000 nM (sheet 'Samples')

C[C@@H]1CCN(C(=O)CO)C[C@@H]1N(C)c1ncnc2[nH]ccc12 [PFE-PKIS_34]
potency estimated from few doses [1]: 0.563 µM | potency estimated from few doses [2]: 1.93 µM | potency estimated from few doses [3, 31]: 1.14 µM

CC1=C(C(=O)Nc2cc(Cl)c3[nH]ncc3c2)C(c2ccc(C(F)(F)F)cc2)CC(=O)N1 (centres unmarked) [GSK466317A]
potency estimated from few doses ([4]; CATDS: 0.18288519935085101): 1.94 µM | potency estimated from few doses ([5]; CATDS: 0.17762279557226701): 2.18 µM | potency estimated from few doses ([6]; CATDS: 0.39431900573288498): 0.277 µM | potency estimated from few doses ([7]; CATDS: 0.422625118244225): 0.246 µM

FC(F)(F)c1ccccc1-c1cc(-c2c[nH]nc2-c2ccccn2)ccn1 [GW679396X]
potency estimated from few doses [1]: 0.628 µM | potency estimated from few doses [8]: 0.845 µM | potency estimated from few doses [9]: 0.941 µM

COc1ccc(C2=C(N3CCc4ccccc43)C(=O)NC2=O)cc1 [SB-361058]
potency estimated from few doses ([10]; compound concentrations: 100 nM and 1000 nM (sheet 'Samples'), CATDS: 0.39976270483603599): 1.17 µM | potency estimated from few doses [11]: 2.59 µM | potency estimated from few doses [12]: 1.48 µM

O=C(Nc1n[nH]c2nc(-c3nccs3)c(Br)cc12)C1CC1 [SB-742251]
potency estimated from few doses [10, 31]: 1.8 µM | potency estimated from few doses [13]: 1.64 µM | potency estimated from few doses [14]: 1.48 µM | potency estimated from few doses [15]: 0.873 µM | potency estimated from few doses [16]: 2.01 µM | potency estimated from few doses [17]: 1.52 µM | potency estimated from few doses [18]: 1.95 µM | potency estimated from few doses [19]: 2 µM

NCCCC(NC(=O)c1cc(Br)c(-c2ccnc3[nH]ccc23)s1)c1ccccc1.NCCCC(NC(=O)c1cc(Br)c(-c2ccnc3[nH]ccc23)s1)c1ccccc1.O=C(O)C(F)(F)F.O=C(O)C(F)(F)F (centres unmarked) [GSK1287544A]
potency estimated from few doses [20]: 0.735 µM | potency estimated from few doses ([4]; CATDS: 0.12045997656794601): 0.111 µM | potency estimated from few doses [21]: 0.065 µM | potency estimated from few doses ([3]; compound concentrations: 100 nM and 1000 nM (sheet 'Samples'), CATDS: 6.0218156247889197E-2): 1.75 µM | potency estimated from few doses [22]: 0.0853 µM | potency estimated from few doses [23]: 0.137 µM | potency estimated from few doses [24]: 0.465 µM | potency estimated from few doses ([5]; CATDS: 6.23454867877557E-2): 1.37 µM | potency estimated from few doses ([6]; CATDS: 0.22662167781686399): 0.0333 µM | potency estimated from few doses ([7]; CATDS: 0.23262842536730999): 0.0319 µM

COc1cc2ncnc(Nc3cccc(Br)c3)c2cc1OC.Cl [GI230329A]
potency estimated from few doses [1]: 0.405 µM | potency estimated from few doses [25]: 2.06 µM | potency estimated from few doses [26]: 2.15 µM | potency estimated from few doses [27]: 0.319 µM | potency estimated from few doses [28]: 1.37 µM | potency estimated from few doses [29]: 0.956 µM | potency estimated from few doses [30]: 1.14 µM
